Source: PubChem BioAssay (National Center for Advancing Translational Sciences (NCATS))
Giardia killer: kills Giardia lamblia; activity change, % at 7.66 µM, hits read low; AID 540267; hit rate 0.15% among 340,000; Giardia lamblia trophozoite viability; in the data active means activity change below about -80%; inconclusive means between about -30% and that limit;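 further: parasites exposed to compound for two days anaerobically before the ATP read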
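Compounds were tested on trophozoites seeded at 100 cells/well and held 48 hrs at 37 deg C anaerobically. An ATP-based luminescent kit measured the remaining live cells.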
KB-3-1 tox: KB-3-1 parental cell cytotoxicity | hit rate 1.4% among 400,000 | KB-3-1 viability, CellTiter-Glo ATP luminescence, 72 h | Potency, µM (highest dose often 46.1 µM), usual class: cytotoxic; further: nearly all actives have a fitted effect of over 60% in size
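Multi-concentration cytotoxicity screen in KB-3-1 cells grown in DMEM lacking phenol red with 10% FBS. After 72 h at 37 °C with compound, ATP-dependent luminescence was recorded.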
KB-V1 MDR tox: kills drug-selected multidrug resistant KB-V1 cells. KB-V1 MDR cells viability, CellTiter-Glo, 72 h. Potency, µM (doses to about 46.1 µM), most hits filed as cytotoxic. hit rate 3.4% among 400,000. AID 1347076; further: nearly all actives have a fitted effect of over 60% in size
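KB-V1 MDR subline cells in DMEM (phenol-red free, 10% FBS) exposed to compounds in qHTS concentration series for 72 h at 37 degrees C. Viability read by CellTiter-Glo luminescence; concentration-effect curves fitted after normalization and correction.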
MCF10A rerep: induces DNA re-replication in MCF 10a normal breast cells | hit rate 2.9% among 350,000 | Potency, µM (titrated, usually from 46.1 µM), hits mostly activators | AID 624296 | MCF 10A DNA re-replication, Hoechst nuclear intensity, 48 h; further: nearly all actives have a fitted effect of over 50% in size
SW480 rerep: DNA re-replication induction in SW480 cells; hit rate 1.8% among 340,000; SW480 DNA re-replication, Hoechst DNA content imaging, 48 h; Potency, µM (series often up to 46.1 µM), most hits filed as activators; AID 624297; further: nearly all actives have a fitted effect of over 55% in size
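Hoechst fluorescence of nuclei (405 nm excitation, 500-530 nm emission) measured by plate-scanning imager after 48 hr compound exposure at 37 C; re-replication scored as increased number of nuclei with elevated intensity.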
S-ASM inh: human S-ASM enzyme inhibition; placental ASM, HMU-PC fluorogenic substrate, 60 min; hit rate 0.006% among 340,000; Potency, µM (top dose mostly 57.5 µM), usual class: inhibitors
Target sequence (P17405 47-631 limits assumed): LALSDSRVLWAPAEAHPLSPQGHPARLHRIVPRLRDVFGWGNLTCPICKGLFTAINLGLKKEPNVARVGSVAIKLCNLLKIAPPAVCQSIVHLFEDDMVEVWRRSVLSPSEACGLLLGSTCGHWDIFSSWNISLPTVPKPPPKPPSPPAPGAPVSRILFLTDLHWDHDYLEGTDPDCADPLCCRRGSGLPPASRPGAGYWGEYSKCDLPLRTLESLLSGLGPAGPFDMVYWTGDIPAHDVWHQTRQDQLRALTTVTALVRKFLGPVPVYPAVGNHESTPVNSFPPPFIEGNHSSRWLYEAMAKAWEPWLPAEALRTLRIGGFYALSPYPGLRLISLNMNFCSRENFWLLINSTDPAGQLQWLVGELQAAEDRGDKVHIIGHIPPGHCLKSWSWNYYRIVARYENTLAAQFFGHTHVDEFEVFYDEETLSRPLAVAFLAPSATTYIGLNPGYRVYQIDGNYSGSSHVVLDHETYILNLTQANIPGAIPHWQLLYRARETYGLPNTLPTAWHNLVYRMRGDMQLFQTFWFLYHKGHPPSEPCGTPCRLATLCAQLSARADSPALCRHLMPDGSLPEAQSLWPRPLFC
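HMU-PC0 cleavage (9 uM final) by human placental ASM, 60 min at 37 °C following 10 min compound exposure at RT; stopped at pH 10, fluorescence Ex 386/Em 447 nm.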
Large screens that a line does not name were inactive; ! = not confirmed by another sample. In the library only some 6.9% were active in any assay of this set; here they are far more common. Unless noted, the call rests on the fitted dose curve; in most records, active means well fitted curve in the direction sought with a large enough effect; inconclusive means small, poorly fitted or top-dose-only effect, or another doubt; inactive means no such curve, though single readings can be large; an effect the other way counts as inactive or inconclusive.

CCC(O)c1nc2ccccc2n1CCc1ccccc1 (configuration not stated)	none
O=c1cc2c(n[nH]1)-c1ccccc1CC2	KB-3-1 tox 1.3µM, KB-V1 MDR tox inconclusive
CC(C)CC(=O)NC(c1ccccc1)c1c(O)ccc2ccccc12 (configuration not stated)	none
CCOc1ccc(-c2c(C)nn3c(C)c(C(=O)NCc4cccc(OC)c4)cnc23)cc1OCC	none (no result: Giardia killer, MCF10A rerep, SW480 rerep, S-ASM inh)
O=C(CSc1nc2c(sc3ccccc32)c(=O)n1CCc1ccccc1)NCc1ccco1	KB-V1 MDR tox 2.1µM
Cc1cccc2sc(NNC(=O)c3ccc(S(=O)(=O)N4CCc5ccccc5C4)cc3)nc12	KB-3-1 tox 5.8µM, MCF10A rerep inconclusive, SW480 rerep 4.1µM
CCOc1ccccc1CN(Cc1ccco1)S(=O)(=O)c1ccc(-n2cnnn2)c(OC)c1	KB-3-1 tox inconclusive, KB-V1 MDR tox inconclusive, MCF10A rerep inconclusive, SW480 rerep 8.2µM
O=C(NCCc1ccccc1)c1cc(S(=O)(=O)N2CCOCC2)ccc1F	none
CCOC(=O)c1cnc2ccc(OCC)cc2c1NCc1ccccc1OC	KB-3-1 tox inconclusive, KB-V1 MDR tox 7.3µM, MCF10A rerep inconclusive (no result: S-ASM inh)
CN(C)c1cc(O)c(C(=S)Nc2ccccc2)c(N(C)C)c1	KB-3-1 tox inconclusive, KB-V1 MDR tox 16.4µM, MCF10A rerep inconclusive
CN(C)C(=O)c1ccc(NC(=O)c2ccc(-c3ccc(Cl)cc3)o2)cc1	KB-V1 MDR tox 20.6µM
CCOCCCn1c(=N)c(C(=O)NCc2cccnc2)cc2c(=O)n3cc(C)ccc3nc21	none (no result: Giardia killer, MCF10A rerep, SW480 rerep, S-ASM inh)
COc1ccc2c(c1)c(/C=C/c1cc[n+](C)cc1)cn2C	KB-3-1 tox 16µM, KB-V1 MDR tox inconclusive
O=C(N/N=C/c1c(O)ccc2ccccc12)c1cccc(C(F)(F)F)c1	KB-3-1 tox inconclusive, MCF10A rerep 4.6µM, SW480 rerep inconclusive, S-ASM inh inconclusive
Cc1ccc(C)c(-n2c(-c3ccncc3)n[nH]c2=S)c1	none
Cc1ccc(S(=O)(=O)N(CC(=O)NCCC2=CCCCC2)Cc2ccccc2)cc1	KB-3-1 tox inconclusive, KB-V1 MDR tox 18µM, MCF10A rerep inconclusive, SW480 rerep inconclusive
Cc1cc2c(cc1C)N(C(=O)CSC1=NCCS1)C(C)(C)c1ssc(=S)c1-2	KB-V1 MDR tox 16µM
CCOc1ccc(C)cc1S(=O)(=O)n1cnc2ccccc21	KB-3-1 tox 13µM, KB-V1 MDR tox inconclusive, MCF10A rerep 23.1µM, SW480 rerep inconclusive
CC1CCCC(NC(=O)CNC(=S)N(Cc2ccccc2)Cc2cccs2)C1C (configuration not stated)	KB-V1 MDR tox inconclusive, MCF10A rerep 13µM, SW480 rerep inconclusive
CC(C)c1ccc(N(C(=O)c2snc(C(N)=O)c2N)C(C(=O)NCC2CCCO2)c2ccc(N(C)C)cc2)cc1 (configuration not stated)	KB-3-1 tox inconclusive, KB-V1 MDR tox 20.6µM, MCF10A rerep inconclusive
Cc1ccccc1-n1sc2cc(F)ccc2c1=O	KB-3-1 tox inconclusive, KB-V1 MDR tox inconclusive, MCF10A rerep 16.4µM, SW480 rerep inconclusive
COC(=O)c1ccc(CSc2nc3c([nH]c4ccccc43)c(=O)n2-c2ccc(F)cc2)o1	none (no result: Giardia killer, MCF10A rerep, SW480 rerep, S-ASM inh)
Cc1occc1C(=O)N1CCN(c2ccccc2)CC1	KB-V1 MDR tox inconclusive, SW480 rerep inconclusive
CC(=O)N1CCCc2cc(S(=O)(=O)N3CCC(C(=O)NCc4ccc(N(C)C)cc4)CC3)ccc21	none (no result: Giardia killer, MCF10A rerep, SW480 rerep, S-ASM inh)
Cc1c(NC(=O)c2ccc([N+](=O)[O-])o2)cccc1-c1nc2ncccc2o1	Giardia killer -92, KB-3-1 tox inconclusive, KB-V1 MDR tox inconclusive, MCF10A rerep inconclusive, SW480 rerep inconclusive
CC[C@H](C)C1OC(=O)[C@@H](C)[C@@H](CC)NC(=O)[C@H](C)N(C)C(=O)C(C)(C)C(=O)C(C)NC(=O)[C@H](Cc2ccc(OC)cc2)N(C)C(=O)[C@H](C(C)C)N(C)C(=O)CNC(=O)[C@H](CC(C)C)N(C)C(=O)CNC1=O (some centres not stated)	KB-3-1 tox 0.21µM (no result: Giardia killer, MCF10A rerep, SW480 rerep, S-ASM inh)
Cc1cccc(NC(=O)c2ccc([N+](=O)[O-])s2)n1	Giardia killer -89
O=C(Nc1ccc(Cl)cc1C(=O)NCC1CCCO1)c1ccco1 (configuration not stated)	KB-3-1 tox inconclusive, KB-V1 MDR tox 8.2µM, MCF10A rerep inconclusive
CC(C)COC(=O)C1C(=O)CC(C)(O)C(C(=O)OCC(C)C)C1c1cccnc1 (configuration not stated)	KB-V1 MDR tox 16.4µM
COc1ccc(N=c2nc(-c3ccc(C)cc3)n(-c3ccccc3)s2)cc1	KB-3-1 tox inconclusive (no result: MCF10A rerep, SW480 rerep, S-ASM inh)
CCCc1nc2ccccc2c(C(=O)OCC(=O)NCc2ccco2)c1CC	KB-V1 MDR tox 5.8µM
Cc1ccc(OCCn2c(C3CC(=O)N(Cc4ccccc4)C3)nc3ccccc32)cc1 (configuration not stated)	KB-3-1 tox inconclusive, MCF10A rerep 11.6µM
COC(=O)c1sc2cccc(F)c2c1S(=O)(=O)NCc1ccccc1Cl	none (no result: Giardia killer, MCF10A rerep, SW480 rerep, S-ASM inh)
CNC(=S)N/N=C/c1ccc(-c2ccc(C(=O)O)cc2)o1	KB-V1 MDR tox 6.5µM, MCF10A rerep inconclusive, SW480 rerep inconclusive
O=C(Nc1cccc(-c2cnc3ccccc3n2)c1)c1cccc(NC(=O)c2ccco2)c1	KB-3-1 tox inconclusive, KB-V1 MDR tox inconclusive, MCF10A rerep 14.6µM, S-ASM inh inconclusive
C/C(N)=C(/C#N)C(=O)COC(=O)c1cc(-c2ccc(Br)cc2)nc2ccccc12	KB-3-1 tox inconclusive, KB-V1 MDR tox 20.6µM!, MCF10A rerep inconclusive, SW480 rerep inconclusive
COc1ccc(S(=O)(=O)N2CCC(NC(=O)Nc3ccc(C)cc3)CC2)cc1	KB-V1 MDR tox 18µM
Cc1ccc(S(=O)(=O)/N=C2\C=C(Nc3cccc(C(=O)O)c3)C(=O)c3ccccc32)cc1	KB-3-1 tox 23µM, MCF10A rerep inconclusive, SW480 rerep inconclusive
Cc1[nH]c2ccccc2c1CCNC(=O)c1ccc2c(c1[N+](=O)[O-])C(=O)c1ccccc1C2=O	KB-V1 MDR tox 16µM, MCF10A rerep inconclusive, SW480 rerep inconclusive
O=C(/C=C/c1cccnc1)c1ccc(NC(=O)c2cccc(Br)c2)cc1	KB-3-1 tox inconclusive, KB-V1 MDR tox 7.9µM
Cc1ccc(Cl)cc1N1CCN(C(=O)COc2ccc3c(c2)CCC3)CC1	KB-3-1 tox inconclusive, MCF10A rerep 13µM
COc1cc(Cl)c(CC(=O)c2c[nH]c3ccccc23)cc1OC	KB-3-1 tox 13µM, KB-V1 MDR tox inconclusive
Clc1ccc(SCc2nc3ccccc3[nH]2)cc1	KB-V1 MDR tox 23µM, MCF10A rerep inconclusive
O=C(Cc1ccccc1)NCC(=O)OCC(=O)c1cccc2ccccc12	none (no result: MCF10A rerep, SW480 rerep, S-ASM inh)
CCc1sc(C(=O)Nc2cccc(C(C)=O)c2)cc1C	KB-V1 MDR tox 21µM
O=S(=O)(Nc1cccc2[nH]ncc12)c1cccs1	none
COc1ccc(CNC(=O)CCCN2C(=O)CSc3c2c(C)nn3-c2ccccc2)c(OC)c1	KB-V1 MDR tox inconclusive (no result: Giardia killer, MCF10A rerep, SW480 rerep, S-ASM inh)
O=C(COC(=O)c1c(F)cccc1F)c1ccc[nH]1	none
